Results filed as inconclusive are left out. The source made the active and inactive calls. Unless noted, calls follow the shape of the dose curve; as a rule, active = well fitted curve in the direction sought with a large enough effect in the repeat runs; inconclusive = weak or mixed curves; inactive = no such curve, though single readings can be large; an effect the other way counts as inactive or inconclusive.
Assays:
[1] = biological target: Peroxisome proliferator-activated receptor delta (Homo sapiens) (UniProt Q03181); experiment: qHTS assay to identify small molecule agonists of the peroxisome proliferator-activated receptor delta (PPARd) signaling pathway (AID 743212; calls by dose curve;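 also: HEK293H cells with PPARd UAS beta-lactamase reporter GeneBLAzer system; % is scaled to controls: 0 for no effect and ±100 for the full control effect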)
Chain of Peroxisome proliferator-activated receptor delta (Homo sapiens) (Q03181 whole entry, looked up): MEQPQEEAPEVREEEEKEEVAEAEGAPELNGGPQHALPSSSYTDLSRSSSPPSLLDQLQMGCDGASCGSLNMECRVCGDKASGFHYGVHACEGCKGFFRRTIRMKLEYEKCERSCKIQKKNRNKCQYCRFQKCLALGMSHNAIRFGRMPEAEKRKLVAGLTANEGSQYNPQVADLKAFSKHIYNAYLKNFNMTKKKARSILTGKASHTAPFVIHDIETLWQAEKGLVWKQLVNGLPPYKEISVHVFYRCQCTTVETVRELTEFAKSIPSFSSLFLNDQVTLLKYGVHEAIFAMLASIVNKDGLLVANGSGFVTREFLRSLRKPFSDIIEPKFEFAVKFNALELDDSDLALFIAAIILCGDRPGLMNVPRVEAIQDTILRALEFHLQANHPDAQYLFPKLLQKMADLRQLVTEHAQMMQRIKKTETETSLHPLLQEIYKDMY
Method in brief: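 Beta-lactamase reporter read by fluorescence (LiveBLAzer B/G FRET, 2 h, room temperature). Test agents, in DMSO, incubated at 37 C with PPARd-bla HEK293H cells.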

[2] = qHTS assay to identify small molecule antagonists of the peroxisome proliferator-activated receptor delta (PPARd) signaling pathway - cell viability counter screen (AID 743213); also: % is scaled to controls: 0 for no effect and ±100 for the full control effect; nearly all actives have a fitted effect of over 50% in size
Method in brief: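 Viability counter-screen, qHTS format: PPARd-bla HEK293H, L165041 300 nM final, 17 h compound exposure at 37 C, CellTiter-Glo luminescence after 30 min RT.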

[3] = biological target: Peroxisome proliferator-activated receptor delta (Homo sapiens) (UniProt Q03181); experiment: qHTS assay to identify small molecule antagonists of the peroxisome proliferator-activated receptor delta (PPARd) signaling pathway (AID 743215; active = well fitted inhibition curve with a large enough effect in the signal ratio in the repeat runs, not every such curve was filed as active; the % refers to the signal ratio;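 also: cells stimulated with agonist L165041 at 300 nM final during compound exposure; series mostly up to about 62 µM; % is scaled to controls: 0 for no effect and ±100 for the full control effect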)
Method in brief: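 Agonist L165041 (300 nM final) added with compound to PPARd-bla HEK293H UAS-bla reporter cells; 17 h incubation at 37 C. Read-out: LiveBLAzer FRET substrate, 2 h at room temperature, fluorescence intensity.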

[4] = qHTS assay to identify small molecule agonists of the farnesoid-X-receptor (FXR) signaling pathway - cell viability counter screen (AID 743218); also: % is scaled to controls: 0 for no effect and ±100 for the full control effect; nearly all actives have a fitted effect of over 45% in size
Method in brief: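 Viability counter screen in the same wells: CellTiter-Glo luminescence, 30 min room-temperature incubation, measured after the beta-lactamase read. Cells were GeneBLAzer FXR-UAS-bla HEK 293T, compound-treated 16 h at 37C.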

[5] = qHTS assay to identify small molecule antagonists of the farnesoid-X-receptor (FXR) signaling pathway - cell viability counter screen (AID 743221; active = well fitted cell-killing curve with a large enough effect in the repeat runs, not every such curve was filed as active; also: % is scaled to controls: 0 for no effect and ±100 for the full control effect; nearly all actives have a fitted effect of over 50% in size)
Method in brief: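 Multiplexed counter screen: viability of FXR-bla HEK 293T cells under agonist stimulation by chenodeoxycholic acid (50 uM, final) and test compound for 16 h at 37 C, measured by CellTiter-Glo luminescence in the reporter wells.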

[6] = biological target: Vitamin D3 receptor (Homo sapiens) (UniProt P11473); experiment: qHTS assay to identify small molecule agonists of the vitamin D receptor (VDR) signaling pathway (AID 743222; calls by dose curve; also: % is scaled to controls: 0 for no effect and ±100 for the full control effect)
Chain of Vitamin D3 receptor (Homo sapiens) (P11473 whole entry, looked up): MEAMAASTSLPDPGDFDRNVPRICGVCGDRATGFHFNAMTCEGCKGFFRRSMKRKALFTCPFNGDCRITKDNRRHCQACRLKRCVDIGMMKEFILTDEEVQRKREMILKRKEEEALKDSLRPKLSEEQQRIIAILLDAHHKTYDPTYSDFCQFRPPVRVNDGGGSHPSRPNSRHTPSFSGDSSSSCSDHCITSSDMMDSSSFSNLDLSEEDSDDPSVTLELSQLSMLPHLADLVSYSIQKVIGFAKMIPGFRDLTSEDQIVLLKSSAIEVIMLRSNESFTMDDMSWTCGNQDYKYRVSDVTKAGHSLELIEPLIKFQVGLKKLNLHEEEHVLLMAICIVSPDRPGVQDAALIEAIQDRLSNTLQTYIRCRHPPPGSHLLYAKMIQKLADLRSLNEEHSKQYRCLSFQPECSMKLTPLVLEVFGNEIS
Method in brief: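 Agonist mode, beta-lactamase reporter: fluorescence from LiveBLAzer B/G FRET substrate (2 h, room temperature) read after 16 h compound treatment at 37 C of VDR-bla cells, which were pre-incubated 4 h after seeding.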

[7] = biological target: Vitamin D3 receptor (Homo sapiens) (UniProt P11473); experiment: qHTS assay to identify small molecule antagonists of the vitamin D receptor (VDR) signaling pathway (AID 743223; active = well fitted inhibition curve with a large enough effect in the signal ratio in the repeat runs, not every such curve was filed as active; the % refers to the signal ratio; also: % is scaled to controls: 0 for no effect and ±100 for the full control effect)
Method in brief: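 Cells carrying a VDR-driven beta-lactamase reporter (VDR-bla) were co-treated with compound and 3 nM final 1alpha,25-dihydroxyvitamin D3 for 16 h at 37C; reporter activity was measured as FRET substrate fluorescence after 2 h at room temperature.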

[8] = qHTS assay to identify small molecule agonists of the vitamin D receptor (VDR) signaling pathway - cell viability counter screen (AID 743224); also: series mostly up to about 63 µM; % is scaled to controls: 0 for no effect and ±100 for the full control effect; nearly all actives have a fitted effect of over 50% in size
Method in brief: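 Counter screen run in the same wells as the VDR-bla reporter assay: CellTiter-Glo luminescence, 30 min at room temperature, after 16 h compound treatment at 37C of cells pre-plated for 4 h.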

[9] = qHTS assay to identify small molecule agonists of the NFkB signaling pathway (AID 1159509; active = well fitted curve in the direction sought with a large enough effect in the signal ratio in the repeat runs, not every such curve was filed as active; the % refers to the signal ratio)
Method in brief: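 Beta-lactamase reporter assay run in quantitative high-throughput format on an NF-kB-responsive ME-180 line, with 5 hr compound treatment and a FRET-based blue/green fluorescence readout.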

[10] = qHTS assay to identify small molecule agonists of the NFkB signaling pathway - cell viability counter screen (AID 1159515; calls by dose curve; also: series mostly up to about 61 µM; % is scaled to controls: 0 for no effect and ±100 for the full control effect; nearly all actives have a fitted effect of over 55% in size)
Method in brief: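 Read by CellTiter-Glo luminescence (30 min, room temperature) in the wells also used for the beta-lactamase FRET read. ME-180 NFkB-bla cells at 2,000 per well were plated overnight, then exposed to compound for 5 hr at 37 C.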

[11] = qHTS assay to identify small molecule agonists of the endoplasmic reticulum stress response signaling pathway (AID 1159516; active = well fitted activation curve with a large enough effect in the signal ratio in the repeat runs, not every such curve was filed as active; the % refers to the signal ratio; also: % is scaled to controls: 0 for no effect and ±100 for the full control effect)
Method in brief: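 Ratiometric FRET readout (405 nm excitation; 460 and 530 nm emission) of a beta-lactamase gene driven by the ER stress response element, after 2 hr substrate loading. HeLa ESRE-bla cells were seeded overnight and treated with compounds for only 5 hr at 37 C.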

[12] = qHTS assay to identify small molecule agonists of the endoplasmic reticulum stress response signaling pathway - cell viability counter screen (AID 1159517; calls by dose curve; also: series mostly up to about 61 µM; % is scaled to controls: 0 for no effect and ±100 for the full control effect; nearly all actives have a fitted effect of over 50% in size)
Method in brief: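 Cytotoxicity of test compounds toward ESRE-bla HeLa cells was assessed after 5 hr exposure. The luminescent CellTiter-Glo signal was measured 30 min after reagent addition.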

[13] = qHTS assay to identify small molecule antagonists of the retinoid-related orphan receptor gamma (ROR-gamma) signaling pathway - cell viability counter screen (AID 1159520)
Method in brief: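 Tet-on ROR gamma CHO cells (1,000/well) were plated 4 hr, given compounds in DMSO for 2 hr at 37 C, then induced with 1 uM final doxycycline for 16 hr. Viability was read as ATP by CellTiter-Glo luminescence after 30 min.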

[14] = biological target: Nuclear receptor ROR-gamma (Homo sapiens) (UniProt P51449); experiment: qHTS assay to identify small molecule antagonists of the retinoid-related orphan receptor gamma (ROR-gamma) signaling pathway (AID 1159521)
Method in brief: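 Cells were plated, rested 4 h at 37 C, exposed to compounds for 2 h, then given 1 uM final doxycycline hyclate to induce RORγ expression. After 16 h, ONE-Glo luminescence from the ROR response element reporter was measured.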

[15] = qHTS assay to identify small molecule agonists of the AP-1 signaling pathway (AID 1159526; calls by dose curve; also: % is scaled to controls: 0 for no effect and ±100 for the full control effect)
[16] = biological target: Bile acid receptor (Homo sapiens) (UniProt Q96RI1); experiment: qHTS assay to identify small molecule agonists of the farnesoid-X-receptor (FXR) signaling pathway (AID 743220; active = well fitted activation curve with a large enough effect in the signal ratio in the repeat runs, not every such curve was filed as active; the % refers to the signal ratio; also: % is scaled to controls: 0 for no effect and ±100 for the full control effect)
Chain of Bile acid receptor (Homo sapiens) (Q96RI1 whole entry, looked up): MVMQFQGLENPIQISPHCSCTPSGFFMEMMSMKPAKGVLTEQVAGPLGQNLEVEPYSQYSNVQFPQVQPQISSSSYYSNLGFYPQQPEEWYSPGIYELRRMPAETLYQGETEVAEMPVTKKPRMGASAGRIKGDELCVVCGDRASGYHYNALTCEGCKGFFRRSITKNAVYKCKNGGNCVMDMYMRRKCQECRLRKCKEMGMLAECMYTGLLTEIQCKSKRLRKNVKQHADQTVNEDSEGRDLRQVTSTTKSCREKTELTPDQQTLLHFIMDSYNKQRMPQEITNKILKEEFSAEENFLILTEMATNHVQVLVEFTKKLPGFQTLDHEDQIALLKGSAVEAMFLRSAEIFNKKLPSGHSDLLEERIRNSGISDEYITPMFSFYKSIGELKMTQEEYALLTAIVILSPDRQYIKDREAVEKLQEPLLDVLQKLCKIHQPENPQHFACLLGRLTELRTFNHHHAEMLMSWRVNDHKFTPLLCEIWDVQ
Method in brief: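 FXR-UAS-bla HEK 293T cells carrying a UAS-driven beta-lactamase reporter were plated for 5 h at 37C/5% CO2, then exposed to DMSO-dissolved Tox21 10K compounds for 16 h at 37C. A LiveBLAzer B/G FRET substrate was loaded for 2 h at room temperature before fluorescence reading.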

[17] = qHTS assay to identify small molecule agonists of the AP-1 signaling pathway - cell viability counter screen (AID 1159525; calls by dose curve; also: nearly all actives have a fitted effect of over 55% in size)
Method in brief: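 Each titration point was normalised to DMSO and tetra n-octyl ammonium bromide controls. The read was Cell Titer Glo luminescence after 30 min at RT, following 5 h compound exposure of ME-180 AP-1-bla cells at 37 °C.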

[18] = qHTS assay to identify small molecule agonists of the peroxisome proliferator-activated receptor delta (PPARd) signaling pathway - cell viability counter screen (AID 743211); also: % is scaled to controls: 0 for no effect and ±100 for the full control effect; nearly all actives have a fitted effect of over 55% in size
Method in brief: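 Counter screen for cytotoxicity run in parallel with the PPARd reporter screen. Beta-lactamase reporter HEK293H cells exposed to compounds 17 h; ATP-based CellTiter-Glo luminescence quantified viability.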

[19] = qHTS assay to identify small molecule antagonists of the vitamin D receptor (VDR) signaling pathway - cell viability counter screen (AID 743225)
Method in brief: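 HEK293T VDR-bla; cpd + 1a,25-(OH)2D3 3 nM final, 16 h 37C/5% CO2; B/G FRET substrate 2 h RT; then CellTiter-Glo 30 min RT, luminescence.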

[20] = biological target: Bile acid receptor (Homo sapiens) (UniProt Q96RI1); experiment: qHTS assay to identify small molecule antagonists of the farnesoid-X-receptor (FXR) signaling pathway (AID 743217; active = well fitted inhibition curve with a large enough effect in the signal ratio in the repeat runs, not every such curve was filed as active; the % refers to the signal ratio; also: % is scaled to controls: 0 for no effect and ±100 for the full control effect)
Method in brief: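 Antagonist mode: chenodeoxycholic acid at 50 uM final stimulates a UAS-driven beta-lactamase reporter in HEK 293T FXR-bla cells during 16 h, 37C compound exposure. Read-out is FRET substrate fluorescence after 2 h at room temperature.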

NS(=O)(=O)c1cc(-c2nn[nH]n2)c(NCc2cccs2)cc1Cl
inactive: outcome [1] | Potency [2] | outcome [3] | Potency [4] | outcome [5] | outcome [6] | outcome [7] | Potency [8] | outcome [9] | outcome [10] | outcome [11] | outcome [12] | Potency [13] | Potency [14] | Potency [15]

CN1CCN(C2=Nc3cc(F)ccc3Cc3ccccc32)CC1
inactive: outcome [1] | outcome [3] | Potency [4] | outcome [16] | outcome [6] | outcome [7] | Potency [8] | outcome [9] | outcome [10] | outcome [11] | outcome [12] | Potency [13] | Potency [14] | outcome [17]

NC1=NCC2c3ccccc3Cc3ccccc3N12 (stereo not given)
inactive: Potency [18] | Potency [2] | Potency [4] | outcome [7] | Potency [8] | Potency [19] | outcome [9] | outcome [10] | outcome [11] | outcome [12] | Potency [13] | Potency [14] | Potency [15]

CCCCCCCOC(=O)CCC
inactive: Potency [18] | outcome [1] | outcome [3] | Potency [4] | outcome [5] | outcome [6] | outcome [7] | Potency [8] | outcome [9] | outcome [10] | outcome [11] | outcome [12] | Potency [13] | Potency [14] | Potency [15]

C=CC1CO1 (stereo not given)
inactive: Potency [18] | Potency [4] | outcome [5] | outcome [6] | Potency [8] | Potency [19] | outcome [9] | outcome [10] | outcome [11] | outcome [12] | Potency [13] | Potency [14] | Potency [15]

CC1CN(c2ccccc2)NC1=O (stereo not given)
inactive: outcome [1] | Potency [2] | outcome [3] | Potency [4] | outcome [16] | outcome [5] | outcome [6] | outcome [9] | outcome [10] | outcome [11] | outcome [12] | Potency [13] | Potency [14] | outcome [17]

CC(C)C(=O)OC/C=C/c1ccccc1
inactive: Potency [18] | outcome [1] | outcome [3] | Potency [4] | outcome [16] | outcome [5] | outcome [6] | outcome [7] | Potency [8] | Potency [19] | outcome [9] | outcome [10] | outcome [11] | outcome [12] | Potency [13] | Potency [14] | Potency [15]

CCN(CC)CCOc1ccc(Cc2ccccc2)cc1
inactive: outcome [1] | outcome [3] | Potency [19] | outcome [9] | outcome [10] | outcome [11] | outcome [12] | Potency [13] | Potency [14] | outcome [17]

C[C@@H](N)C(=O)O
inactive: outcome [1] | Potency [2] | Potency [4] | outcome [7] | Potency [19] | outcome [9] | outcome [10] | outcome [11] | outcome [12] | Potency [13] | Potency [14] | outcome [17]

O=C(O)CN(CCN(CC(=O)O)CC(=O)O)CCN(CC(=O)O)CC(=O)O
inactive: Potency [18] | outcome [1] | Potency [2] | Potency [4] | outcome [5] | outcome [6] | Potency [8] | Potency [19] | outcome [9] | outcome [10] | outcome [11] | outcome [12] | activity, negative = cytotoxicity [13] 4.04% [at 19 µM] | activity change, negative = inhibition [14] -6.39% [at 19 µM] | activation [15] -0.136% [at 15.8 µM]

Cc1c(N)cccc1N
inactive: Potency [18] | outcome [1] | Potency [2] | outcome [3] | Potency [4] | outcome [5] | outcome [6] | outcome [7] | Potency [8] | Potency [19] | outcome [9] | outcome [10] | outcome [11] | outcome [12] | Potency [13] | Potency [14] | Potency [15]

Cc1cc2c(s1)Nc1ccccc1N=C2N1CCN(C)CC1
inactive: Potency [18] | Potency [2] | outcome [3] | Potency [4] | outcome [5] | outcome [6] | outcome [7] | Potency [8] | outcome [9] | outcome [10] | outcome [11] | outcome [12] | Potency [13] | Potency [14]

CCOC(=O)C(Br)c1ccccc1 (stereo not given)
inactive: Potency [18] | Potency [2] | outcome [3] | Potency [4] | outcome [5] | outcome [6] | Potency [8] | outcome [9] | outcome [10] | outcome [11] | outcome [12] | Potency [13] | Potency [14] | Potency [15]

O=C(O)[C@@H](O)[C@H](O)[C@H](O)[C@@H](O)C(=O)O
inactive: Potency [18] | outcome [1] | Potency [2] | outcome [3] | Potency [4] | outcome [5] | Potency [8] | Potency [19] | outcome [9] | outcome [10] | outcome [11] | outcome [12] | Potency [13] | Potency [14] | Potency [15]

Cc1ccc(C(C)C)cc1O
inactive: Potency [18] | Potency [4] | outcome [5] | outcome [6] | Potency [8] | Potency [19] | outcome [9] | outcome [10] | outcome [11] | outcome [12] | Potency [13] | Potency [14] | outcome [17]

CC(C)c1ccccc1
inactive: outcome [20] | Potency [4] | outcome [16] | outcome [5] | outcome [7] | Potency [19] | outcome [9] | outcome [10] | outcome [11] | outcome [12] | Potency [13] | Potency [14] | outcome [17]

O=C1CCCCC1C1CCCCC1 (stereo not given)
inactive: Potency [18] | outcome [1] | outcome [3] | Potency [4] | outcome [6] | outcome [7] | Potency [8] | Potency [19] | outcome [9] | outcome [10] | outcome [11] | outcome [12] | Potency [13] | Potency [14] | Potency [15]

CCN(O)CC
inactive: Potency [18] | outcome [1] | outcome [3] | Potency [4] | outcome [5] | outcome [6] | outcome [7] | Potency [8] | Potency [19] | outcome [9] | outcome [10] | outcome [11] | outcome [12] | Potency [13] | Potency [14]

C/C(=N\O)[C@@H](C)NCC(C)(C)CN[C@H](C)/C(C)=N/O
inactive: Potency [18] | outcome [1] | Potency [2] | Potency [4] | outcome [5] | outcome [6] | outcome [7] | Potency [8] | Potency [19] | outcome [9] | outcome [10] | outcome [11] | outcome [12] | Potency [13] | Potency [14] | Potency [15]

— PubChem BioAssay (Tox21)
